Molecules are shown by their SMILES. Results filed as inconclusive are left out. Calls of active or inactive are those of the source. Unless noted, the call rests on the fitted dose curve; in most records, active means well fitted curve in the direction sought with a large enough effect; inconclusive means small, poorly fitted or top-dose-only effect, or another doubt; inactive means no such curve, though single readings can be large; an effect the other way counts as inactive or inconclusive.

Test system in the first experiment: not listed separately
The experiment in a line: Primary qHTS for inhibitors of nuclear receptor binding SET domain protein 2 (NSD2) in an RCH-ACV wild type WT cells (2C) (AID 1645877). Further: potency means the concentration at half of the fitted maximal effect; nearly all actives have a fitted effect of over 70% in size. The following applies: RCH-ACV (leukaemia line) NSD2 WT (2C) viability, CellTiter-Glo, 72 h; series mostly up to 44.9 µM; activity change, negative = cell killing: at the top concentration. In general terms: qHTS replaces the single test concentration by a dilution series.
Regarding `CN1CCN(c2ccc3nc(-c4cc(C(C)(C)C)c(OCCCC(=O)NCCCN=[N+]=[N-])c(C(C)(C)C)c4)[nH]c3c2)CC1`, the Potency was 6610 nM (active).
Same read-out and setting: the figure for `NC(=O)c1cccc2c(NC(CN3CCC3)c3ccc(Cl)c(C(F)(F)F)c3)ncnc12` (centres undefined) is 1320 nM (active); for `O=c1cc(N2CCOCC2)oc2c(-c3ccc4c(c3)OCCO4)csc12` it is 590 nM (active).
On the same count and under the same terms, to `CCN(CC)CCNC(=O)c1c(C)[nH]c(/C=C2/C(=O)Nc3ccc(-c4csc(-c5ccccc5)n4)cc32)c1C` belongs 5900 nM (active).
With `Nc1nc2c(c(=O)[nH]1)N1CN(c3ccc(C(=O)N[C@@H](CCC(=O)O)C(=O)O)cc3)CC1CN2` (some centres undefined), the Potency was 742 nM (active).
As for `Cc1c(C(=O)Nc2ccc(Oc3ccnc4[nH]cc(-c5ccccc5)c34)c(F)c2)c(=O)n(-c2ccc(F)cc2)n1C`, the Potency was 1860 nM (active).
On to `O=C1NC(=O)[C@@H](c2c[nH]c3ccccc23)[C@H]1c1cn2c3c(cccc13)CCC2`, for which the Potency is 934 nM (active).
Take `COC1CC(C(=O)c2ccc3c(N)ncc(-c4ccc(-c5cnn(C)c5)cc4)c3n2)C1` (centres undefined): the Potency is 41.7 nM (active).
In the case of `COc1cc(C(N)=O)ccc1NC(=O)[C@@H]1N[C@@H](CC(C)(C)C)[C@@]2(C(=O)Nc3cc(Cl)ccc32)[C@H]1c1cccc(Cl)c1F`, the Potency was 93.4 nM (active).
The same measure, in the same setting: to `COc1nnc2ccc(N3CCC(c4ccc(OCCN5CCN(C)C(=O)[C@H]5C)cc4)CC3)nn12` belongs 52.5 nM (active).

The target of a further experiment is Glutathione peroxidase 1 (Homo sapiens) (UniProt P07203). Kind of experiment: Primary qHTS Assay for Inhibitors of Recombinant Selenoprotein Glutathione Peroxidase 1 (GPX1) (AID 1845191). Further: nearly all actives have a fitted effect of over 65% in size. On activity, negative = inhibition: on the % scale 0 is the no-effect control and ±100 the full control effect. The following applies: recombinant GPX1, GR-coupled NADPH fluorescence, 15 min; series mostly up to 48.8 µM; activity, negative = inhibition: at the top concentration. Summed up: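 10 nM GPX1 + cpd, 30 min RT; start w/ 1 mM GSH, 0.5 mM cumene hydroperoxide, 0.5 mM NADPH, 100 nM GR, 0.01% BSA; buffer 50 mM Tris-HCl pH 7.5, 2 mM EDTA, 150 mM NaCl; Fl 340/450, 0 & 15 min.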
Chain of Glutathione peroxidase 1 (Homo sapiens) (P07203 whole entry, looked up): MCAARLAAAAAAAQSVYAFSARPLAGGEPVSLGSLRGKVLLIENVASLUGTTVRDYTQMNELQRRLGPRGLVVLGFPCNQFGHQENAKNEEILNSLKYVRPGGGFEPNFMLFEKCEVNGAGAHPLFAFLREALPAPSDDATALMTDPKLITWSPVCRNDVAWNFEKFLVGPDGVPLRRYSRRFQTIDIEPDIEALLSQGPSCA
Consider `CN1CCN(c2ccc3nc(-c4cc(C(C)(C)C)c(OCCCC(=O)NCCCN=[N+]=[N-])c(C(C)(C)C)c4)[nH]c3c2)CC1`, for which the result was inactive.
In the case of `Cc1ccccc1N1CCN(S(=O)(=O)C[C@]23CCC(CC2NC(=O)[C@@H](N)CCS(C)(=O)=O)C3(C)C)CC1` (some centres undefined), the “activity, negative = inhibition” value is -7.61% (inactive).
The same measure, in the same setting: the figure for `NC(=O)c1cccc2c(NC(CN3CCC3)c3ccc(Cl)c(C(F)(F)F)c3)ncnc12` (centres undefined) is -12.1% (inactive).
On to `O=c1cc(N2CCOCC2)oc2c(-c3ccc4c(c3)OCCO4)csc12`, for which the result was inactive.
In the case of `CCN(CC)CCNC(=O)c1c(C)[nH]c(/C=C2/C(=O)Nc3ccc(-c4csc(-c5ccccc5)n4)cc32)c1C`, the “activity, negative = inhibition” value was -3.57% (inactive).
On to `Nc1nc2c(c(=O)[nH]1)N1CN(c3ccc(C(=O)N[C@@H](CCC(=O)O)C(=O)O)cc3)CC1CN2` (some centres undefined), for which the “activity, negative = inhibition” value was -1.27% (inactive).
Consider `Cc1c(C(=O)Nc2ccc(Oc3ccnc4[nH]cc(-c5ccccc5)c34)c(F)c2)c(=O)n(-c2ccc(F)cc2)n1C`, for which the result was inactive.
In the case of `O=C1NC(=O)[C@@H](c2c[nH]c3ccccc23)[C@H]1c1cn2c3c(cccc13)CCC2`, the “activity, negative = inhibition” value is -11.3% (inactive).
As for `COC1CC(C(=O)c2ccc3c(N)ncc(-c4ccc(-c5cnn(C)c5)cc4)c3n2)C1` (centres undefined), the “activity, negative = inhibition” value is 4.24% (inactive).
As to `COc1cc(C(N)=O)ccc1NC(=O)[C@@H]1N[C@@H](CC(C)(C)C)[C@@]2(C(=O)Nc3cc(Cl)ccc32)[C@H]1c1cccc(Cl)c1F`, the result was inactive.

The target of the next experiment is Phospholipid hydroperoxide glutathione peroxidase GPX4 (Homo sapiens) (UniProt P36969). Kind of experiment: Primary qHTS Assay for Inhibitors of Recombinant Selenoprotein Glutathione Peroxidase 4 (GPX4) (AID 1845192). Further: nearly all actives have a fitted effect of over 65% in size. On activity change, negative = inhibition: on the % scale 0 is the no-effect control and ±100 the full control effect. The settings on record: recombinant GPX4, GR-coupled NADPH fluorescence, 15 min; series mostly up to 50 µM; activity change, negative = inhibition: at the top concentration. Summed up: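 NADPH consumption, followed by fluorescence at 340/450 nm between 0 and 15 min, reports GPX4 activity via coupled glutathione reductase (100 nM). Enzyme 200 nM was pre-exposed to compound 30 min; 0.5 mM cumene hydroperoxide and 1 mM GSH served as substrates.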
Chain of Phospholipid hydroperoxide glutathione peroxidase GPX4 (Homo sapiens) (P36969 whole entry, looked up): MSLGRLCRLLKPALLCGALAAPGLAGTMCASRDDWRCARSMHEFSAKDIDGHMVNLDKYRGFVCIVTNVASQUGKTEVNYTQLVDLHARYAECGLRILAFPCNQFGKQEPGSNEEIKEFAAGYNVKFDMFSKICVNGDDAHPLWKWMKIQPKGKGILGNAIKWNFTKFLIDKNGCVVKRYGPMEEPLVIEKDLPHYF
As to `O=c1cc(N2CCOCC2)oc2c(-c3ccc4c(c3)OCCO4)csc12`, the “activity change, negative = inhibition” value is -27.7% (inactive).
Take `CCN(CC)CCNC(=O)c1c(C)[nH]c(/C=C2/C(=O)Nc3ccc(-c4csc(-c5ccccc5)n4)cc32)c1C`: the “activity change, negative = inhibition” value is -4.74% (inactive).
Regarding `Nc1nc2c(c(=O)[nH]1)N1CN(c3ccc(C(=O)N[C@@H](CCC(=O)O)C(=O)O)cc3)CC1CN2` (some centres undefined), the result was inactive.
Turning to `Cc1c(C(=O)Nc2ccc(Oc3ccnc4[nH]cc(-c5ccccc5)c34)c(F)c2)c(=O)n(-c2ccc(F)cc2)n1C`, the “activity change, negative = inhibition” value is -20.6% (inactive).
On to `COC1CC(C(=O)c2ccc3c(N)ncc(-c4ccc(-c5cnn(C)c5)cc4)c3n2)C1` (centres undefined), for which the “activity change, negative = inhibition” value was 2.98% (inactive).

Test system in the next experiment: not listed separately
Kind of experiment: qHTS drug screen for cell cycle checkpoint inhibitors in PARPi-resistant BRCA-mutant ovarian cancer cell lines. (AID 1963452; calls by dose curve). The following applies: PEO1/OlaR viability, CellTiter-Glo luminescence, 96 h; stronger effect = lower value. In short, it runs like this: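 PEO1, PEO4 and PEO1/OlaR ovarian cancer cells, 600 per well, exposed 96 h at 37C to a dilution series. Viability read by CellTiter-Glo luminescence, normalized to DMSO and empty wells; activity summarized as Z-AUC.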
As for `CN1CCN(c2ccc3nc(-c4cc(C(C)(C)C)c(OCCCC(=O)NCCCN=[N+]=[N-])c(C(C)(C)C)c4)[nH]c3c2)CC1`, the Z-AUC was 0.842 (inactive).
Regarding `NC(=O)c1cccc2c(NC(CN3CCC3)c3ccc(Cl)c(C(F)(F)F)c3)ncnc12` (centres undefined), the Z-AUC is 0.286 (inactive).
For `O=c1cc(N2CCOCC2)oc2c(-c3ccc4c(c3)OCCO4)csc12`, the Z-AUC is -0.839 (inactive).
Turning to `CCN(CC)CCNC(=O)c1c(C)[nH]c(/C=C2/C(=O)Nc3ccc(-c4csc(-c5ccccc5)n4)cc32)c1C`, the Z-AUC is 0.984 (inactive).
For `Nc1nc2c(c(=O)[nH]1)N1CN(c3ccc(C(=O)N[C@@H](CCC(=O)O)C(=O)O)cc3)CC1CN2` (some centres undefined), the Z-AUC was -1.54 (inactive).
Same read-out and setting: the figure for `Cc1c(C(=O)Nc2ccc(Oc3ccnc4[nH]cc(-c5ccccc5)c34)c(F)c2)c(=O)n(-c2ccc(F)cc2)n1C` is 0.886 (inactive); for `O=C1NC(=O)[C@@H](c2c[nH]c3ccccc23)[C@H]1c1cn2c3c(cccc13)CCC2` it is -1.13 (inactive); for `COC1CC(C(=O)c2ccc3c(N)ncc(-c4ccc(-c5cnn(C)c5)cc4)c3n2)C1` (centres undefined) it is -1.33 (inactive).
As for `COc1cc(C(N)=O)ccc1NC(=O)[C@@H]1N[C@@H](CC(C)(C)C)[C@@]2(C(=O)Nc3cc(Cl)ccc32)[C@H]1c1cccc(Cl)c1F`, the Z-AUC is -0.18 (inactive).

The same experiment, now with this note: PEO1/OlaR viability, CellTiter-Glo luminescence, 96 h; measured here: PEO1 parental Z-AUC; stronger effect = lower value.
Take `CN1CCN(c2ccc3nc(-c4cc(C(C)(C)C)c(OCCCC(=O)NCCCN=[N+]=[N-])c(C(C)(C)C)c4)[nH]c3c2)CC1`: the Z-AUC came to 0.24.
Same read-out and setting: the figure for `NC(=O)c1cccc2c(NC(CN3CCC3)c3ccc(Cl)c(C(F)(F)F)c3)ncnc12` (centres undefined) is 0.149; for `O=c1cc(N2CCOCC2)oc2c(-c3ccc4c(c3)OCCO4)csc12` it is -0.602; for `CCN(CC)CCNC(=O)c1c(C)[nH]c(/C=C2/C(=O)Nc3ccc(-c4csc(-c5ccccc5)n4)cc32)c1C` it is 0.413.
`Nc1nc2c(c(=O)[nH]1)N1CN(c3ccc(C(=O)N[C@@H](CCC(=O)O)C(=O)O)cc3)CC1CN2` (some centres undefined): the Z-AUC was -1.06.
Same read-out and setting: the figure for `Cc1c(C(=O)Nc2ccc(Oc3ccnc4[nH]cc(-c5ccccc5)c34)c(F)c2)c(=O)n(-c2ccc(F)cc2)n1C` is 0.825; for `O=C1NC(=O)[C@@H](c2c[nH]c3ccccc23)[C@H]1c1cn2c3c(cccc13)CCC2` it is -0.673.
In the case of `COC1CC(C(=O)c2ccc3c(N)ncc(-c4ccc(-c5cnn(C)c5)cc4)c3n2)C1` (centres undefined), the Z-AUC is -1.16.
Regarding `COc1cc(C(N)=O)ccc1NC(=O)[C@@H]1N[C@@H](CC(C)(C)C)[C@@]2(C(=O)Nc3cc(Cl)ccc32)[C@H]1c1cccc(Cl)c1F`, the Z-AUC was -0.499.
With `COc1nnc2ccc(N3CCC(c4ccc(OCCN5CCN(C)C(=O)[C@H]5C)cc4)CC3)nn12`, the Z-AUC is -1.72.

(Values after PubChem BioAssay (NCATS).)
